Rab9 promoter act: Rab9 promoter activation | Huh7 Rab9 promoter-luciferase reporter, luminescence, 24 h | Potency, µM (doses to about 9.22 µM), for inactives: top-dose activation, negative = inhibition, hits mostly activators | 320,000 compounds, 2.8% hits | AID 485297; note: % of control where 0% means no effect; nearly all actives have a fitted effect of over 60% in size
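Luminescence read-out: Huh7 cells stably expressing Rab9-luciferase, treated 24 h with compound at 37 °C, then lysed with luciferase reagent for 10 min at ambient before reading.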
NPC1 promoter act: activators of NPC1 promoter. 320,000 compounds, 2.4% hits. Potency, µM (series often up to 9.22 µM), inactives show at the top dose activation, most hits filed as activators. Huh7 NPC1 promoter luciferase reporter, 24 h; note: % of control where 0% means no effect; nearly all actives have a fitted effect of over 60% in size
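Readout is luciferase luminescence, reflecting NPC1 promoter activation in stably transfected Huh7 cells after 24 h compound exposure at 37 °C in reduced-serum medium with 10% FBS.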
FLuc modulator: firefly luciferase modulation, counter-screen for miR-21 project; P08659; purified FLuc, Km substrates, luminescence inhibition; Potency, µM (highest dose often 57.5 µM), for the others: top-dose activity change, negative = inhibition, actives largely listed as inhibitors; 360,000 compounds, 6.9% hits;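 note: plate controls were vehicle for no effect and reference inhibitor for full effect; nearly all actives have a fitted effect of over 55% in size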
Target sequence (P08659 whole entry, looked up): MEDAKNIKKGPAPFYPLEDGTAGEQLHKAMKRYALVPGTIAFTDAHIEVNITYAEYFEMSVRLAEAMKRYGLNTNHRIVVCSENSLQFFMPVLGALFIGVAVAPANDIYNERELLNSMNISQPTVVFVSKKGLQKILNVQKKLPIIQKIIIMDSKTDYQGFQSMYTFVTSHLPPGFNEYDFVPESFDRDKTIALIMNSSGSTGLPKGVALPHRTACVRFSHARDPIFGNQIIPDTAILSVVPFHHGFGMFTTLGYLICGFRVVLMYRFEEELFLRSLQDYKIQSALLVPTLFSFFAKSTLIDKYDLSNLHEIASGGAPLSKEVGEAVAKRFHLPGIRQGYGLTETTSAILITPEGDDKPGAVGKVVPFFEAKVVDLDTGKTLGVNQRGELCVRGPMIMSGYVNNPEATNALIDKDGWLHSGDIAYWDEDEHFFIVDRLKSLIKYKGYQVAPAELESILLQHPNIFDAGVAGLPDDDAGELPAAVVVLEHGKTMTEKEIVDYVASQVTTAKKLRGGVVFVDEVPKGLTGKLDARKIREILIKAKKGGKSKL
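Purified P. pyralis luciferase (10nM final) with 10uM D-luciferin and 10uM ATP (Km levels) in 50mM Tris acetate pH 7.5, 10mM Mg acetate, 0.01% Tween-20, 0.05% BSA; qHTS 6-point titration, ~60 µM downward; luminescence read.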
ELG1 genotox: induces genotoxicity in HEK293T cells with luciferase-tagged ELG1. HEK293T ELG1-luciferase reporter, luminescence, 16 h. Potency, µM (series often up to 46 µM), without a hit: top-dose activity change, positive = activation, actives largely listed as activators. 330,000 compounds, 1.3% hits; note: % of control where 0% means no effect; nearly all actives have a fitted effect of over 60% in size
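Quantitative HTS format in 1536-well plates. HEK293T ELG1-luciferase reporter cells receive test compound and are incubated 16 hr at 37 °C, 5% CO2; ONE-Glo added, 30 min room temperature, then luminescence read.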
SMN2 splice up: increases expression of the SMN2 splice variant; Potency, µM (series often up to 46.1 µM), for the others: top-dose activity change, positive = activation, hits mostly activators; HEK293 SMN2-luciferase splicing reporter, luminescence, 30-36 h; 210,000 compounds, 2.8% hits; note: % of control where 0% means no effect; nearly all actives have a fitted effect of over 55% in size
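HEK293 cells carry an SMN2 minigene-luciferase reporter in which exon 7 inclusion puts luciferase in frame. Cells were seeded at 2000 cells/well, attached for 10-12 hours, then exposed to compounds for 30-36 hours at 37C before ONE-Glo luminescence.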
Luc counter: Kinase-Glo luciferase inhibition (counter-screen); Q27757; Kinase-Glo luciferase, ATP luminescence, 8 min; Potency, µM (titrated, usually from 38.3 µM), without a hit: top-dose activity change, negative = inhibition, usual class: inhibitors; 200,000 compounds, 0.28% hits; note: % is set by controls: 0 for no effect and ±100 for the full control effect; nearly all actives have a fitted effect of over 60% in size
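Recombinant Kinase-Glo luciferase, 10 uM ATP (linear range), luciferin; imidazole pH 7.2 / KCl / MgCl2 / Tween / BSA buffer; 8 min RT; luminescence.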
* marks the source's active call; other numbers are inactive results; [ ] = another dose, or the depositor's remark. Most compounds without a hit are left out; they make up all but 7.4% or so of the library. Calls come from the whole dose curve; as a rule, active = well fitted curve in the direction sought with a large enough effect; inconclusive = small, poorly fitted or top-dose-only effect, or another doubt; inactive = no such curve, though single readings can be large; an effect the other way counts as inactive or inconclusive. Potency is the fitted concentration of half-maximal effect.

`O=C(O)CCCn1cc(NC(=O)COc2cc(F)ccc2[N+](=O)[O-])cn1` gave Rab9 promoter act 0.8%, NPC1 promoter act -19.8%, FLuc modulator -2.9%, ELG1 genotox -8.4%, SMN2 splice up 9.4% and Luc counter 0.6%.
For CC(=O)n1c(COS(C)(=O)=O)nc2ccccc21 the results were SMN2 splice up -12.1%[9.22 µM] and Luc counter -2.1%[7.66 µM].
CSc1ccc(/C=C/C(=O)c2c(O)cc(C)oc2=O)cc1 was read as Rab9 promoter act inconclusive, NPC1 promoter act 19.2%, FLuc modulator 4.26µM* and ELG1 genotox 20.8%.
For Cc1cc(C)c(C#N)c(SCc2ccccc2[N+](=O)[O-])n1 the results were Rab9 promoter act -0.3%, NPC1 promoter act -1.1%, FLuc modulator -12.7%, ELG1 genotox 1.4%, SMN2 splice up -21.7% and Luc counter 1.1%.
`N/C(=N\OC(=O)CCC1CCCC1)c1ccccn1` gave Rab9 promoter act 23.5%, NPC1 promoter act 25.2%, FLuc modulator 0.477µM*, ELG1 genotox inconclusive, SMN2 splice up inconclusive and Luc counter -23.9%.
O=S1(=O)CCC(n2nccc2-c2ccccc2)C1 (stereo not drawn) was read as Rab9 promoter act -2.1%, NPC1 promoter act 1.0%, FLuc modulator 1.6% and ELG1 genotox -1.3%.
For COc1cc(Br)c(/C=C/c2ccc3cccc(O)c3n2)cc1OC the results were Rab9 promoter act -2.5%[1.84 µM], NPC1 promoter act 16.7%, FLuc modulator inconclusive and ELG1 genotox inconclusive.
Screening O=C(Nc1cccc(-c2cn3c(n2)SCC3)c1)c1ccc(Br)o1 returned Rab9 promoter act -0.4%, NPC1 promoter act -0.1%, FLuc modulator inconclusive, ELG1 genotox -1.3%, SMN2 splice up 11.2% and Luc counter 1.0%.
For Cc1nc(-c2ccc(NC(=O)c3ccccc3)cc2)cs1 the results were Rab9 promoter act -13.8%, NPC1 promoter act -6.9%, FLuc modulator -1.0%, ELG1 genotox -13.5% and Luc counter -2.8%.
`CCCc1ccc2oc(C(=O)N(Cc3nccn3C)C(C)C)c(C)c2c1` gave Rab9 promoter act 26.9%, NPC1 promoter act 18.2%, FLuc modulator inconclusive and ELG1 genotox 13.3%.
For O=C(CSc1ccc(Br)cc1)Nc1ccccc1N1CCOCC1 the results were Rab9 promoter act -1.0%, NPC1 promoter act -0.8%, FLuc modulator -4.9% and ELG1 genotox -11.7%.
Screening CC(=O)Nc1ccc(SCCCC(=O)c2ccccc2)cc1 returned Rab9 promoter act inconclusive, NPC1 promoter act inconclusive, FLuc modulator 23.9µM* and ELG1 genotox inconclusive.
For Cc1cc(C(=O)Nc2ccccn2)no1 the results were Rab9 promoter act inconclusive, NPC1 promoter act inconclusive, FLuc modulator inconclusive, ELG1 genotox inconclusive, SMN2 splice up 11.2µM* and Luc counter -8.9%.
For O=C(NNc1nc2cc3c(cc2s1)OCCO3)c1ccccc1 the results were Rab9 promoter act inconclusive, NPC1 promoter act inconclusive, FLuc modulator 9.53µM*, ELG1 genotox inconclusive, SMN2 splice up 20µM* and Luc counter 0.4%.
Screening Fc1ccc(CSc2nc3ncccc3[nH]2)cc1 returned Rab9 promoter act inconclusive, NPC1 promoter act inconclusive, FLuc modulator 13.5µM*, ELG1 genotox inconclusive, SMN2 splice up inconclusive and Luc counter -9.3%.
Screening C(=N\Nc1nc(N2CCCC2)nc(N2CCCC2)n1)/c1cccnc1 returned Rab9 promoter act -5.6%, NPC1 promoter act -4.9%, FLuc modulator 4.4%, ELG1 genotox -11.8%, SMN2 splice up -22.7% and Luc counter 0.9%.
Cc1nc2cc(F)ccc2n1C1CCN(S(=O)(=O)c2ccccc2)CC1 was read as Rab9 promoter act -0.5%, NPC1 promoter act 1.2%, FLuc modulator 0.9%[2.3 µM], ELG1 genotox -16.4%, SMN2 splice up 3.5% and Luc counter -0.7%.
For CCOC(=O)c1cn(CC)c2c(ccc3ccccc32)c1=O the results were Rab9 promoter act 19.1%, NPC1 promoter act 21.7%, FLuc modulator 23.9µM* and ELG1 genotox 11.7%.
C[C@@]12CC[C@@H]3[C@H](CCC4=CC(=O)CC[C@]43C)[C@@H]1CC[C@@H]2C(=O)Cn1cnc2c(=S)nc[nH]c21 was read as SMN2 splice up -26.6%[9.22 µM] and Luc counter -3.2%[7.66 µM].
Screening CCN(CC)S(=O)(=O)c1nnc(NC(=O)c2ccco2)s1 returned Rab9 promoter act 7.8%, NPC1 promoter act 8.4%, FLuc modulator 26.9µM* and ELG1 genotox 2.2%.
`CC(=O)c1cccc(OCc2cc(C(=O)N(C)Cc3cnccn3)no2)c1` gave Rab9 promoter act 2.51µM*, NPC1 promoter act inconclusive, FLuc modulator inconclusive and ELG1 genotox inconclusive.
COc1ccccc1N(C)S(=O)(=O)c1ccc(C)c(C(=O)Nc2nccs2)c1 was read as Rab9 promoter act -6.2%, NPC1 promoter act -0.2%, FLuc modulator -0.2% and ELG1 genotox -9.8%.
For CCCCOC(=O)Nc1nc2ccccc2s1 the results were Rab9 promoter act 3.98µM*, NPC1 promoter act 2.82µM*, FLuc modulator 1.07µM*, ELG1 genotox inconclusive, SMN2 splice up 25.1µM* and Luc counter -6.7%.
`O=C1CC(Cc2ccccc2)C(=O)N1c1ncccn1` (stereo not drawn) gave Rab9 promoter act inconclusive, NPC1 promoter act 2.24µM*, FLuc modulator 15.1µM*, ELG1 genotox 14.6µM* and Luc counter -1.7%.
`Nc1cccc(-c2cn3cc(C(F)(F)F)cc(Cl)c3n2)c1` gave Rab9 promoter act 1.58µM*, NPC1 promoter act 1µM*, FLuc modulator 1.9µM*, ELG1 genotox inconclusive, SMN2 splice up 7.94µM* and Luc counter -7.0%.
For COc1ccc(-n2ncc3c(NCC4CCCO4)ncnc32)cc1 (stereo not drawn) the results were Rab9 promoter act 0.891µM*, NPC1 promoter act 0.562µM*, FLuc modulator 10.7µM*, ELG1 genotox 11.7%, SMN2 splice up 11.2µM* and Luc counter -2.1%.
`CC1(C)Cc2nc3scc(NC(=O)c4ccccc4)c3cc2CO1` gave Rab9 promoter act 0.2%, NPC1 promoter act -3.5%, FLuc modulator 10.7µM* and ELG1 genotox 1.6%.
For CCc1ccc(C(=O)Nc2nc(C)cs2)s1 the results were Rab9 promoter act -16.4%, NPC1 promoter act -11.9%, FLuc modulator 0.953µM* and ELG1 genotox inconclusive.
Screening Cc1ccc(S(=O)(=O)N2CCN(C(=O)COC(=O)c3ccc([N+](=O)[O-])o3)CC2)c(C)c1 returned Rab9 promoter act 2.5%, NPC1 promoter act -2.3% and ELG1 genotox 1.8%.
